We go through 50 molecules from PubChem BioAssay AID504339 (National Center for Advancing Translational Sciences (NCATS), 2011).

Hit rate of the full screen: of about 390,000 compounds, about 17,000 (4.4%) were called active. Not shown: some 8% with an inconclusive outcome. For the sample, actives were picked, then their nearest neighbours and some compounds at random. A number with no mark means an inactive call. Calls come from the whole dose curve; as a rule, active = well fitted inhibition curve with a large enough effect; inconclusive = small, poorly fitted or top-dose-only effect; inactive = no such curve, though single readings can be large or run the other way.
% is set by controls: 0 for no effect and ±100 for the full control effect; potency is the fitted concentration of half-maximal effect.

Chain of Lysine-specific demethylase 4A (Homo sapiens) (O75164 whole entry, looked up, the tested form may be a part): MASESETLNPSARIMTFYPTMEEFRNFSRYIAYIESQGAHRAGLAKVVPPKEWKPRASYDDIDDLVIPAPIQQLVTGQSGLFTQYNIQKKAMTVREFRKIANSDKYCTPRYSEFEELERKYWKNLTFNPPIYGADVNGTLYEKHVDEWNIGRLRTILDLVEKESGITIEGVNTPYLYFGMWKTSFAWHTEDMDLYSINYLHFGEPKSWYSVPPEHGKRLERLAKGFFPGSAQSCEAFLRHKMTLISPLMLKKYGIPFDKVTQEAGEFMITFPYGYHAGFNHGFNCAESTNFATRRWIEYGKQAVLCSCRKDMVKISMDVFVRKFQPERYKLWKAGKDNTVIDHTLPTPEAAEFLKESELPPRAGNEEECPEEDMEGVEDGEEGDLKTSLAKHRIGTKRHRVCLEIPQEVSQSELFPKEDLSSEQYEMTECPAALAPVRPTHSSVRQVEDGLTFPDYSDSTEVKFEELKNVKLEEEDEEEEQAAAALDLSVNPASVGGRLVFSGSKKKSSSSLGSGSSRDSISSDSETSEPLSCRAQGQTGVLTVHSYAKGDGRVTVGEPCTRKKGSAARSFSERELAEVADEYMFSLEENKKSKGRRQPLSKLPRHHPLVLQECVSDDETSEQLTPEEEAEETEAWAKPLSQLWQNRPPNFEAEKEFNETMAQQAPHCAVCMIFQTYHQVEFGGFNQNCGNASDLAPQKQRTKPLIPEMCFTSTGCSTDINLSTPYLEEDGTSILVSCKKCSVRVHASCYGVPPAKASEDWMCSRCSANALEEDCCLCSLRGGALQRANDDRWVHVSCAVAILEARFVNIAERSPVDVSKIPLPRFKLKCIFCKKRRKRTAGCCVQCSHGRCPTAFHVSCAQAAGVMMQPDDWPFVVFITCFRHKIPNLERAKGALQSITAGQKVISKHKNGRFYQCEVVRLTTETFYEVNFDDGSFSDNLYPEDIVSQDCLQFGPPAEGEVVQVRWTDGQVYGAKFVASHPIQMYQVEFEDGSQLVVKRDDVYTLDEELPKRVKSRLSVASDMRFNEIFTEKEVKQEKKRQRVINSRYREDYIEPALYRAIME

The assay has as its target Lysine-specific demethylase 4A (Homo sapiens) (UniProt O75164). The assay can be described thus: qHTS Assay for Inhibitors of JMJD2A-Tudor Domain. Note: nearly all actives have a fitted effect of over 50% in size. The note with it: AlphaScreen JMJD2A-Tudor / H3K4me3 peptide binding; series mostly up to 114 µM; activity change, negative = inhibition: at the top concentration. From the text: JMJD2A is a jumonji-domain-containing lysine demethylase that uses Fe(II) together with 2-OG to effect oxidative demethylation of histones. Methylation is one of many […] modification that affect epigenetic transcription. […] It is proposed that the functions of JmjD2A binding to the histones, is to maintain marks after they are installed and to spread the modifications by […], establishing a self-propagating cycle for rapid methylation over a large area of chromatin. […] Thus, small molecule targeting of the JMJD2A-tudor domain interaction with its target methylhistone mark is expected to enable sophisticated experiments probing the fine regulatory pathways leading to selective demethylation of a given methyllysine locus based on the methylation state of adjacent histone marks. A quantitative high throughput AlphaScreen has been developed to identify small molecule inhibitors based on a protocol published by NCGC and SGC [4].
Although AlphaScreen has significant advantages with its utility in a variety of epigenetic target assays, the primary screening data provided in this deposition should be used with caution due to the prevalence of screening artifacts. The top compound concentration tested was high (>100uM) in this assay, which increases number of actives and potential artifacts. An AlphaScreen counterscreen is highly recommended to be run against any putative actives to eliminate non-specific artifacts. Alternatively, one can use other AlphaScreen assays in PubChem to filter out promiscuous hits.
[1] Lee, J. et al. Distinct binding modes specify the recognition of methylated histone H3K4 and H4K20 by JMJD2A-tudor. Nat Struct Mol Biol. 15(1); 109-11. 2008. PMID: 18084306
[2] Yasgar, et al. Compound Management for Quantitative High-Throughput Screening. JALA. 2008 Apr;13(2):79-89. PMID: 18496600
[3] Inglese, et al. Quantitative high-throughput screening: a titration-based approach that efficiently identifies biological activities in large chemical libraries. Proc Natl Acad Sci. 1;103(31):11473-8. 2006. PMID: 16864780
[4] Quinn et al. A homogeneous method for investigation of methyl-dependent protein-protein interactions in epigenetics. Nucleic Acids Res., 38(2):e11. 2010. PMID: […]
[5] Baell,Holloway. New substructure filters for removal of pan assay interference compounds (PAINS) from screening libraries and for their exclusion in bioassays. J Med Chem. 53(7):2719-40. 2010. PMID: 20131845
NIH Molecular Libraries Probe Production Network [MLPCN]
NIH Chemical Genomics Center [NCGC]
Structural Genomics Consortium (SGC)
To each well of a 1,536w plate, 2ul of JMJD2A-Tudor (final 100nM) and 1ul biotinylated histone peptide methylated at Lys4 [b-H3(1-18)K4me3] (final 50nM) were added in 1x PBS buffer, pH 7.4, containing 0.01% Tween-20, using a nanoliter dispenser. Formation of a protein-peptide complex proceeded at room temperature for 30 min. A Kalypsys pin-tool transferred 23nl of library compound solution in DMSO to each well. Following a 30 min incubation of the protein-peptide complex with compounds at room temperature, a mixture of 40 µg/mL each streptavidin-coated donor and nickel chelate acceptor AlphaScreen beads (final 10 µg/mL) was added in a 1ul dispense for a final volume of 4ul, followed by a brief centrifugation (1000 rpm, 1 min). Plates were incubated protected from the light for 20 min at room temperature. Microplates were then read on an EnVision multilabel plate reader using the 1,536 plate HTS AlphaScreen aperture (excitation time 80 ms, measurement time 240 ms).
Consider `Cc1c(C)n(Cc2ccc(Cl)cc2)c2ccc(C(=O)NCCCN3CCOCC3)cc12`, for which the Potency was 89.1 µM (active).
On to `COc1ccc(C(C(=O)NC(C)(C)C)N(Cc2ccc(F)cc2)C(=O)CCC(=O)Nc2cc(C)on2)cc1` (stereo not given), for which the “activity change, negative = inhibition” value was -19.1%.
Same read-out and setting: the result for `COc1ccc(-n2nnc(-c3nsc(NC(=O)c4ccc(C)c(C)c4)n3)c2C)cc1Cl` reads -11.7%.
On the same count and under the same terms, the same measure for `Cc1ccc(S(=O)(=O)NCCSc2ccccc2)cc1[N+](=O)[O-]`: -24.5%; for `O=C(Cn1c(=O)n(Cc2ccccc2)c(=O)c2sc3ccccc3c21)Nc1ccccc1F`: 0.683%; for `CCOc1cc(C2C(C(=O)c3ccco3)=C(O)C(=O)N2Cc2ccccc2)ccc1O` (stereo not given): -27.6%.
With `COc1cc(C2C3=C(CCCC3=O)OC3=C2C(=O)CCC3)ccc1OCC(=O)Nc1ccccc1`, the “activity change, negative = inhibition” value is -19.2%.
Same read-out and setting: the result for `CCOC(=O)C1CCN(C(=O)Nc2ccc(Cl)cc2)CC1` reads -12.3%.
As to `CCOC(=O)c1c(NC(=O)CCl)sc(C(=O)N(CC)CC)c1C`, the “activity change, negative = inhibition” value was -2.65%.
As to `Cn1nnnc1SCCNCc1ccc(Cl)c(Cl)c1`, the “activity change, negative = inhibition” value is -11.6%.
Same read-out and setting: the same measure for `O=C(NCCc1ccc(Cl)cc1)c1ccc2c(c1)N(Cc1ccc(F)cc1)C(=O)CS2`: -13.5%.
Regarding `Cc1ccccc1-c1n[nH]c(=S)n1C`, the Potency was 7.08 µM (active).
With `CC(=O)N1CCCc2cc(S(=O)(=O)N3CCC(C(=O)NC4CCCCC4)CC3)ccc21`, the “activity change, negative = inhibition” value is -7.74%.
Still for that read-out and setting: the same measure for `c1ccc(Cn2nnc3c(N4CCCCC4)ncnc32)cc1`: 16.3%; for `Cc1ccc(N2CC(C(=O)Nc3ccc(S(=O)(=O)N4CCCC4)cc3)CC2=O)cc1C` (stereo not given): -14.3%.
As to `COc1cc(/C=N\Nc2nc(-c3cccs3)c(NC(C)=O)s2)ccc1O`, the Potency was 25.1 µM (active).
Turning to `CN(C)c1ccc(C(=S)N2CCN(C(=S)Nc3ccc(Cl)cc3)CC2)cc1`, the Potency is 28.2 µM (active).
As for `CCCC(C(=O)OCCN(CC)CC)(c1ccccc1)c1ccccc1`, the Potency entry was “inactive”.
Turning to `O=C(CC(=O)c1cccnc1)c1ccccc1`, the “activity change, negative = inhibition” value is -10.3%.
Still for that read-out and setting: the same measure for `COc1cc(OC)cc(-c2c(-c3cccs3)c3cc(-c4ccc(OC)nc4)ccc3n2C)c1`: -13.6%.
Still for that read-out and setting: the result for `Fc1ccc(CN2CCc3nc(Nc4ccccc4)ncc3C2)cc1F` reads -25.8%.
Turning to `Cc1ccc(NC(=S)N(CCCN2CCC(C)CC2)Cc2ccco2)cc1`, the “activity change, negative = inhibition” value is -28.5%.
Regarding `COc1ccccc1N1CCN(/N=C\C(Br)=C\c2ccccc2)CC1`, the Potency is 39.8 µM (active).
`CCOc1cccc(/C=N/NC(=S)NCCN2CCOCC2)c1O`: the Potency is 56.2 µM (active).
As to `O=C(O)c1cccnc1Sc1ncnc2sc3c(c12)CCC3`, the Potency was 31.6 µM (active).
For the molecule `Brc1cccc(-c2nnn3c2nc(NC2CCCCC2)c2ccccc23)c1`, the “activity change, negative = inhibition” value is 21.2%.
For `CCCCNC(=O)Cn1c(SCc2cccc(Cl)c2)nc2ccncc21`, the activity change, negative = inhibition was -1.54% [at 57.1 µM].
For `COc1ccc(CNC(=O)Cn2nnc(-c3ccccc3F)n2)cc1`, the “activity change, negative = inhibition” value is -11.6%.
Same read-out and setting: the result for `C=CCn1c(CCc2ccc(OC(C)C)cc2)n[nH]c1=S` reads -56.8%.
In the case of `CC(NS(=O)(=O)c1ccccc1)c1n[nH]c(=S)n1-c1ccccc1` (stereo not given), the Potency is 25.1 µM (active).
For `O=C(CN1CCN(C/C=C/c2ccccc2)CC1)Nc1ccc(F)cc1F`, the “activity change, negative = inhibition” value was -23.1%.
For `O=C(CN1C(=O)C2C3C=CC(C3)C2C1=O)Nc1nc(-c2ccccn2)cs1` (stereo not given), the Potency is 50.1 µM (active).
As to `C/C(=N/NC(=O)CC(=O)N/N=C(\C)c1ccc([N+](=O)[O-])cc1)c1ccc([N+](=O)[O-])cc1`, the “activity change, negative = inhibition” value is -23.1%.
Same read-out and setting: the same measure for `Cc1ccc(C(=O)N2c3ncnn3C3(CCCCC3)[C@@H]3CCCC[C@@H]32)cc1`: -23.8%; for `CCCCC(=O)OC1=CN(Cc2ccccc2)S(=O)(=O)c2ccccc21`: 44.4%.
Same read-out and setting: the same measure for `Cc1cc(C)cc(-n2ccnc2SCC(=O)Nc2nc3ccccc3s2)c1`: -9.68%; for `CC(=O)NC(Cc1ccccc1)C(=O)NC1CCN(c2ncccc2[N+](=O)[O-])CC1` (stereo not given): -12.3%.
With `COc1ccc(N2CCN(c3cc(C)nc4nncn34)CC2)cc1`, the “activity change, negative = inhibition” value is -23.3%.
As to `CCN(CC)c1ccc(/C=N/NC(=O)c2cnccn2)c(O)c1`, the “activity change, negative = inhibition” value was -20.4%.
In the case of `COc1ccc(-c2cc(-c3ccc(F)cc3)nc3c2COc2ccccc2-3)cc1`, the “activity change, negative = inhibition” value was 13.4%.
On the same count and under the same terms, the result for `COc1cc(OC)cc(-c2c(-c3ccc(F)cc3)c3cc(-c4ccc5cc[nH]c5c4)ccc3n2C)c1` reads -22.9%.
On the same count and under the same terms, the same measure for `Cc1cccc(C(C)C)c1NC(=O)C(NS(=O)(=O)c1cccc2nsnc12)c1ccccc1` (stereo not given): -31.7%.
`CCC1=Nc2cc(C(=O)NCCCOC(C)C)ccc2Sc2ccc(C)cc21`: the “activity change, negative = inhibition” value was -26.2%.
Take `O=C(O)/C=C/C(=O)NNc1ccc([N+](=O)[O-])cc1`: the Potency is 31.6 µM (active).
For `CCC(=O)Nc1cccc(-c2nc3cc(C)ccc3o2)c1`, the “activity change, negative = inhibition” value was 2.56%.
For `O=C(Nc1cc(C(F)(F)F)ccc1Cl)c1nc2ccccc2nc1N1CCCCC1`, the “activity change, negative = inhibition” value is -28%.
On the same count and under the same terms, the same measure for `CC1=C(C(=O)OCC2CCCCC2)C(c2c(F)cccc2Cl)CC(=O)N1` (stereo not given): 3.42%.
Still for that read-out and setting: the same measure for `CCCCCn1c(CCNC(=O)c2ccc(F)cc2)nc2ccccc21`: -18.8%.
Still for that read-out and setting: the same measure for `CCCSc1nc2sc3c(c2c(=O)n1-c1cccc(Br)c1)CC(C)(C)OC3`: -6.23%; for `Cc1nc(SCC(=O)Nc2ccc(C(=O)O)cc2)n[nH]1`: -1.03%.
